Only some compounds are listed: those with a hit (about 1.1% of all), similar ones and a draw of the others.
SRC3 inh – inhibits human SRC3 coactivator; inhibition, % at 3.6 µM; Q9Y6Q9; 360,000 compounds, 0.17% hits; HEK293 GAL4-SRC3 luciferase reporter, luminescence; AID 588352;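 active means inhibition above a per-campaign cutoff, the mean of all compounds plus 3 SD, cut at about 60% in these data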;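 further: 0% = DMSO-treated cells and 100% = gossypol-treated cells at 36 µM; higher means less SRC3-driven luciferase light from the GAL4 reporter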
SRC2 inh – human SRC2 (NCOA2) inhibition; HEK293 GAL4-SRC2 luciferase reporter, luminescence; inhibition, % at 9 µM; 370,000 compounds, 0.17% hits; AID 651957;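 active means inhibition above the mean inhibition of all tested compounds plus 3 SD, set per campaign, cut at about 52% in these data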;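 further: 0% = DMSO treated cells and 100% = cells given Gossypol at 36 µM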
LRH-1 inv ag – NR5A2 inverse agonism in reporter assay; inhibition, % at 3.6 µM; 360,000 compounds, 0.13% hits; HEK293T StAR-luciferase reporter, LRH-1 transfected, 24 h; AID 602396;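 active means inhibition above the mean inhibition of all tested compounds plus 3 SD, cut at about 73% in these data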;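 further: 0% = DMSO wells and 100% = reporter-only cells lacking LRH-1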
GalR3 antag – antagonists of human GalR3; HEK293 GalR3-CNG cAMP membrane potential fluorescence; galR3 body fused to GalR1 C-terminus; 360,000 compounds, 0.44% hits; AID 651719; inhibition, % at 3 µM;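 active means inhibition above the screen-wide average plus 3 SD, cut at about 13% in these data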;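 further: forskolin and galanin both at EC90 stimulate the cells; cAMP rise reported by CNG channel membrane potential dye signal; 0% = forskolin plus galanin with DMSO and 100% = forskolin alone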
Target sequence (O60755 1-299 limits assumed): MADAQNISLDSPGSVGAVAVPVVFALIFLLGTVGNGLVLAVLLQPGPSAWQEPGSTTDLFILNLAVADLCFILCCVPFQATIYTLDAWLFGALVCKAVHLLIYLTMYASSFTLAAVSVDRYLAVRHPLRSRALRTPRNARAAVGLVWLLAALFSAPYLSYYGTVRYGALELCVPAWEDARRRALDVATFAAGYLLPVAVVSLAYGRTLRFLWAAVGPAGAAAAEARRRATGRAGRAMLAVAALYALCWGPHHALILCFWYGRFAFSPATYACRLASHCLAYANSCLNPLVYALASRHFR
SRC1 inh – inhibitors of human steroid receptor coactivator 1 (SRC1) | Q15788 | inhibition, % at 3.6 µM | HEK293 GAL4-SRC1 luciferase reporter, luminescence | AID 588354 | 360,000 compounds, 0.12% hits;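 active means inhibition above the campaign mean plus 3 SD, with each screening campaign given its own cutoff, cut at about 60% in these data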;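 further: 0% = DMSO treated cells and 100% = gossypol at 36 µM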
NR2F2 inh – NR2F2 (human) inhibition, primary screen | P24468 | HEK293T NGFI-A luciferase reporter, luminescence | inhibition, % at 8.6 µM | 370,000 compounds, 0.7% hits;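 active means inhibition above a per-plate cutoff, mean inhibition of test wells between control levels plus 3 SD, cut at about 38% in these data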;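 further: cells cotransfected with COUP-TFII expression vector driving the NGFI-A reporter; 0% = median of COUP-TF2 test wells and 100% = reporter-only cells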
Gal4-VP16 ctr – VP16 inhibition counter-screen for COUP-TFII; shares compounds with NR2F2 inh; HEK293 Gal4-VP16 luciferase reporter, luminescence; inhibition, % at 8.5 µM; 2,500 compounds, 25% hits; in the data active means inhibition above about 13%
NR2F2 inh conf – COUP-TFII (NR2F2) inhibition, confirmation assay | shares compounds with NR2F2 inh | HEK293 NGFI-A luciferase reporter, luminescence | inhibition, % at 8.5 µM | 2,500 compounds, 45% hits | AID 687008;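 active means mean inhibition over three repeats above a set limit taken from the earlier primary screen, cut at about 38% in these data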;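 further: 100% = cells given the luciferase reporter alone without the COUP-TF2 vector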
* = called active by the depositor; · = no result given.

SMILES | SRC3 inh | SRC2 inh | LRH-1 inv ag | GalR3 antag | SRC1 inh | NR2F2 inh | Gal4-VP16 ctr | NR2F2 inh conf
CCC(c1nnnn1-c1ccc2c(c1)OCCO2)N1CCC2(CC1)C(=O)NCN2c1ccccc1 (configuration not stated) | 7.8 | 7.9 | 3.6 | -5.8 | 18.1 | -3.9 | · | ·
O=P(Nc1ccccc1)(Nc1ccccc1)Oc1cccc(Cl)c1 | 7.1 | -7.5 | 0.2 | 0.3 | 11.3 | -2.2 | · | ·
O=C(Nc1ccc(OC(=O)N2CCCCC2)cc1)N1CCOCC1 | 48.0 | 83.9* | 56.1 | -3.2 | 44.0 | 77.8* | 29.1* | 18.7
COC(=O)C1=C(c2ccc(-c3ccccc3)c(F)c2)C[C@@H]2CC[C@H]1N2C(=O)N1CCCCC1 | 43.3 | 44.8 | 38.0 | -9.4 | 13.7 | 63.9* | 20.2* | 53.6*
CC1=C(O)C(=O)C=C2C1=CC=C1C2(C)CCC2(C)C3CC(C)(C(=O)O)CCC3(C)CCC12C (configuration not stated) | -8.8 | -35.1 | 92.9* | -4.1 | 1.0 | 79.4* | 80.9* | 83.4*
Cc1nccc2c1[nH]c1ccc(Br)cc12 | 29.1 | 14.7 | -0.8 | 1.2 | 17.2 | -2.0 | · | ·
CCC1CN2CCc3cc(OC)c(OC)cc3C2CC1CC1NCCc2c1[nH]c1ccc(O)cc21 (configuration not stated) | 94.6* | 69.2* | 98.4* | -5.3 | 95.9* | 91.5* | 24.2* | 90.5*
O=c1c2ccccc2nc(CNCc2ccco2)n1-c1ccc(F)cc1 | 10.7 | -44.3 | -12.9 | 7.7 | -14.1 | 9.8 | · | ·
COCCNC(=O)N1[C@H]2CC[C@@H]1C(C(=O)OC)=C(c1ccc(-c3ccccc3)c(F)c1)C2 | 26.4 | 18.5 | 25.4 | -1.9 | 21.1 | 49.7* | 3.5 | 32.4

Source: PubChem (The Scripps Research Institute Molecular Screening Center)
